Shiga inhibitor – A qHTS for Small Molecule Inhibitors of Shiga Toxin. Vero cells, Shiga toxin protein synthesis inhibition reporter. inhibition, % at 38.7 µM. AID 2315, 2010. 290,000 compounds, 9.2% hits; in the data active = inhibition mostly above about 28%, no sharp cut-off; inactive = mostly below about 43%; also: 0% is about no effect
Pf growth 96h – Primary qHTS for delayed death inhibitors of the malarial parasite plastid, 96 hour incubation; Potency, µM (series often up to 28.7 µM), for inactives: at the highest dose activity change, negative = inhibition, actives largely listed as inhibitors; P. falciparum luciferase reporter growth, 96 h; 320,000 compounds, 6.9% hits; also: potency is read from the fitted curve at half-maximal effect; % is scaled to controls: 0 for no effect and ±100 for the full control effect
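Delayed-death screen, second-generation endpoint: infected erythrocytes, 2% hematocrit, 0.05% parasitemia final; 96 hours at 37 C, 5% CO2; luciferase detection reagent; luminescence decrease equals reduced growth.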
HCV inhibitor – qHTS Assay for Inhibitors of Hepatitis C Virus (HCV) | AID 651820, 2012 | 340,000 compounds, 3.4% hits | Huh7.5.1 HCVcc-Cre infection, luciferase reporter, 44 h | Potency, µM (highest dose often 41.8 µM), for the others: at the highest dose activity change, negative = inhibition, usual class: inhibitors; also: potency is read from the fitted curve at half-maximal effect; % is scaled to controls: 0 for no effect and ±100 for the full control effect
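Infectious HCVcc-Cre (~0.5 moi) was added to cells just after compound, with cells seeded 4 h earlier at 1,000 per well. Luciferase activity after 44 h culture reported infection; substrate was incubated 15 min at room temperature before reading.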
AMA1-RON2 inh – qHTS for Inhibitors of AMA1-RON; Towards Development of Antimalarial Drug Lead: Primary Screen; Plasmodium falciparum AMA1 (3D7) - RON2 peptide interaction; AlphaScreen AMA1-biotinylated RON2 peptide binding; Potency, µM (series often up to 58.2 µM), without a hit: top-dose activity change, negative = inhibition, usual class: inhibitors; 360,000 compounds, 0.2% hits; AID 720542, 2013;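 also: potency is read from the fitted curve at half-maximal effect; 0% = vehicle wells and -100% = peptide control; nearly all actives have a fitted effect of over 45% in size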
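AMA1 (3D7) with his tag at 25 nM final met compounds first, then biotinylated RON2 peptide at 25 nM; detection used donor plus acceptor beads, 10 µg/mL apiece, read by AlphaScreen after 30 min at room temperature.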
CHX counter – Cycloheximide Counterscreen for Small Molecule Inhibitors of Shiga Toxin; cell reporter, cycloheximide protein synthesis inhibition counterscreen; max response, %; 300,000 compounds, 12% hits; AID 2314, 2010; in the data active = max response mostly above about 13%, no sharp cut-off; inactive = mostly below about 14%; also: read at 38.3 µM for the half of the compounds with a filed dose; 0% is about no effect
Pf growth 48h – Primary qHTS for delayed death inhibitors of the malarial parasite plastid, 48 hour incubation; P. falciparum luciferase growth in erythrocytes, 48 h; Potency, µM (series often up to 28.7 µM), for inactives: top-dose activity change, negative = inhibition, hits mostly inhibitors; 310,000 compounds, 5.9% hits; AID 504832, 2011; also: potency is read from the fitted curve at half-maximal effect; % is scaled to controls: 0 for no effect and ±100 for the full control effect
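Firefly luciferase activity from engineered P. falciparum reports growth; inhibitors lower the luminescent signal. Cultures contained 2% hematocrit erythrocytes at 0.1% final parasitemia.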
* = called active by the depositor; ! = a repeat was not active. An excerpt weighted towards active compounds, which were near 21% of everything screened. Unless noted, calls follow the shape of the dose curve; as a rule, active = well fitted curve in the direction sought with a large enough effect; inconclusive = small, poorly fitted or top-dose-only effect, or another doubt; inactive = no such curve, though single readings can be large; an effect the other way counts as inactive or inconclusive.

For CC(=O)Cn1nnc2sc3c(c2c1=O)CCC(C(C)(C)C)C3 (stereo not drawn) the results were Shiga inhibitor 88.0*, Pf growth 96h -12.4%, HCV inhibitor inconclusive, AMA1-RON2 inh 1.3%, CHX counter 66.4* and Pf growth 48h 239.6%.
Cn1c(Cl)c(C(=O)Nc2ccccc2)c2ccccc21 was read as Shiga inhibitor 40.9*, Pf growth 96h 50.9%, HCV inhibitor inconclusive, AMA1-RON2 inh 2.6%, CHX counter 22.7* and Pf growth 48h 7.1%.
Cc1cccc(NC(=O)C[n+]2ccc(N(C)C)cc2)c1 was read as Shiga inhibitor 21.6, Pf growth 96h -19.2%, HCV inhibitor -2.7%, AMA1-RON2 inh 5.1%, CHX counter -1.4 and Pf growth 48h inconclusive.
Fc1cccc(Cl)c1Cn1nnc2c(NCc3ccncc3)ncnc21 was read as Shiga inhibitor -12.9, Pf growth 96h inactive, HCV inhibitor 10µM*, AMA1-RON2 inh 8.0%, CHX counter -2.3 and Pf growth 48h inconclusive.
CCc1ccc(/C=N/NC(=S)NCCc2ccccc2)cc1 was read as Shiga inhibitor -11.6, Pf growth 96h 21.1%, HCV inhibitor -0.3%, AMA1-RON2 inh 102.1% and CHX counter -2.2.
Screening CCc1ccc(Nc2n[n+](-c3ccccc3)c(-c3ccc(OCc4ccccc4)cc3)s2)cc1 returned Shiga inhibitor 13.6, Pf growth 96h 2.94µM*, HCV inhibitor inconclusive, AMA1-RON2 inh 0.0%, CHX counter 19.0* and Pf growth 48h inconclusive.
O=C(Nc1ccc(F)cc1)OCCN1CCN(Cc2ccccc2)CCC1=O was read as Shiga inhibitor 22.4, Pf growth 96h -4.3%, HCV inhibitor inconclusive, AMA1-RON2 inh 8.0%, CHX counter 11.3*! and Pf growth 48h -2.5%.
For CCOC(=O)c1c(-c2ccc(C)s2)csc1NC(=O)c1cccs1 the results were Shiga inhibitor 5.9, Pf growth 96h 36.3%, HCV inhibitor 0.6%, AMA1-RON2 inh -0.7% and CHX counter -4.4.
CCc1ccc(C(=O)NNc2cc(Cl)ccc2Cl)cc1 was read as Shiga inhibitor 13.4, Pf growth 96h 13.0%, HCV inhibitor inconclusive, AMA1-RON2 inh 4.2%, CHX counter 1.8 and Pf growth 48h inconclusive.
Screening CC(=O)Nc1ccc(NC(=O)COc2c(C)cc(Br)cc2C)cc1 returned Shiga inhibitor -19.1, Pf growth 96h -8.7%, HCV inhibitor 3.0%, AMA1-RON2 inh 4.0%, CHX counter 5.3 and Pf growth 48h inconclusive.
Screening C/C(=N/NC(=O)c1ccc(C(C)(C)C)cc1)c1ccccn1 returned HCV inhibitor 3.55µM* and AMA1-RON2 inh 20.7%.
For O=C(Cc1c(O)c2ccccc2[nH]c1=O)NC1CCCCCC1 the results were Shiga inhibitor 14.1, Pf growth 96h 25.6%, HCV inhibitor -0.3%, AMA1-RON2 inh -5.1%, CHX counter 16.7 and Pf growth 48h -7.8%.
`COc1ccc(NC(=O)N(C2CCCCC2)C2CCN(C(C)C)CC2)c(OC)c1` gave Shiga inhibitor 3.3, Pf growth 96h inconclusive, HCV inhibitor 3.55µM*, AMA1-RON2 inh -3.7%, CHX counter -1.7 and Pf growth 48h -0.4%.
CCN(CC)CCN(C(=O)Cn1nnc(-c2ccc(C)o2)n1)C(C(=O)NC(C)(C)C)c1cccs1 (stereo not drawn) was read as Shiga inhibitor -3.2, Pf growth 96h inconclusive, HCV inhibitor 5.4%, AMA1-RON2 inh -2.8%, CHX counter -3.9 and Pf growth 48h inconclusive.
`CC(=O)C1=C(C)Nc2ncnn2C1c1cccc(Br)c1` (stereo not drawn) gave Shiga inhibitor -6.5, Pf growth 96h inconclusive, HCV inhibitor 26.8%, AMA1-RON2 inh -5.7% and CHX counter 1.9.
For COc1ccc2cc3cc(C(=O)N4CCCCC4C)oc3nc2c1 (stereo not drawn) the results were Shiga inhibitor 64.4*, Pf growth 96h inconclusive, HCV inhibitor -13.0%, AMA1-RON2 inh 10.0%, CHX counter 33.7* and Pf growth 48h -3.8%.
For CCc1nn(C(C)C(=O)NC(C)CCc2ccco2)c(=O)c2cc3occc3n12 (stereo not drawn) the results were Shiga inhibitor -10.9, Pf growth 96h 52.6%, HCV inhibitor 10µM*, AMA1-RON2 inh -2.9%, CHX counter -2.0 and Pf growth 48h 13.6%.

Screening results (PubChem)
